Bioassay records from PubChem BioAssay.
Peg3 prom inh – inhibitors of Peg3 promoter; 360,000 tested, 1.7% active; inhibition, % at 20 µM; HeLa PEG-Prom luciferase reporter, luminescence, overnight;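 active means inhibition of at least 50% at 20 µM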
HIF-2a inh – HIF-2a inhibition. 786-0 RCC cells HIF-2a reporter, luciferase luminescence, overnight. inhibition, % at 18.8 µM. 360,000 tested, 0.72% active;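 active means inhibition of the luminescence signal of 40% or more relative to plate controls, in a single-dose primary screen at 18.75 µM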
C8 TRAIL sens – caspase-8 TRAIL sensitization; NB7+C8 cells + TRAIL, ATPlite viability luminescence; inhibition (viability loss, TRAIL sensitization), % at 10 µM; 360,000 tested, 1% active; AID 624354;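 active means compounds causing at least 50% loss of cell viability in the single-dose screen, relative to plate controls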
KKLEB tox – reduces viability of KKLEB cystic fibrosis airway cells; activity change (cytotoxicity), % at 5 µM; AID 602141; KKLEB CF airway cells viability, ATPlite luminescence, overnight; stronger effect = lower value; cells stimulated with P. aeruginosa culture filtrate; 360,000 tested, 0.36% active;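 active means corrected activity change at or below -50% at 5 µM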
PPC-1+TRAIL kill – kills PPC-1 cancer cells in the presence of TRAIL; cell killing (% activity), % at 4 µM or 5 µM; 220,000 tested, 0.41% active; PPC-1 cells + TRAIL, ATPLite viability luminescence;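 active means cell killing above 50% in the first pass at 4 µM, then a duplicate retest at 5 µM averaging 50% or more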
CF NFkB inh – cystic fibrosis NF-kB activation inhibition; 360,000 tested, 0.86% active; inhibition, % at 5 µM; KKLEB NF-kB-GFP reporter, PAF-induced, GFP fluorescence overnight; AID 588850;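 active means at least 50% inhibition at 5 µM, scaled per plate between neutral and stimulator controls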;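 further: PAF is a Pseudomonas aeruginosa culture filtrate used as stimulus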
Mdm2 MdmX conf – Mdm2/MdmX (human) interaction inhibition, confirmed | inhibition, % at 8 µM | SaOS-2 split-luciferase Mdm2/MdmX complementation, luminescence | AID 504601 | 740 tested, 99% active | shares compounds with HIF-2a inh;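 active means mean inhibition of the luminescence signal across two replicates at or above 26 percent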
Target sequence (O15151 whole entry, looked up): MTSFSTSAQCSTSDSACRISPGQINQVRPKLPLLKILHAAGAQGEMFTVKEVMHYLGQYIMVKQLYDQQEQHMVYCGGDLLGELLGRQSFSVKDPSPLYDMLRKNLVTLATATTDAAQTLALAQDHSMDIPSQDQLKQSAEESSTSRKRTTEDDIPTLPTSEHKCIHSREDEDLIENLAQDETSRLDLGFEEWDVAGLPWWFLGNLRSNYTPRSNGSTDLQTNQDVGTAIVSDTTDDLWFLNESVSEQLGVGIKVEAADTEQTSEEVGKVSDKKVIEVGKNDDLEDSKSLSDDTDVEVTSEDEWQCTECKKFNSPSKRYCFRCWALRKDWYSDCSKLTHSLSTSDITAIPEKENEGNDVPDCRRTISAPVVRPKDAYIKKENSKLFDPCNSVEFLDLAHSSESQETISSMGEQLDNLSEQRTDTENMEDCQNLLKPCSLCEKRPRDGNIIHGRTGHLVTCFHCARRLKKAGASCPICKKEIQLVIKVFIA
Target sequence (Q00987 whole entry, looked up): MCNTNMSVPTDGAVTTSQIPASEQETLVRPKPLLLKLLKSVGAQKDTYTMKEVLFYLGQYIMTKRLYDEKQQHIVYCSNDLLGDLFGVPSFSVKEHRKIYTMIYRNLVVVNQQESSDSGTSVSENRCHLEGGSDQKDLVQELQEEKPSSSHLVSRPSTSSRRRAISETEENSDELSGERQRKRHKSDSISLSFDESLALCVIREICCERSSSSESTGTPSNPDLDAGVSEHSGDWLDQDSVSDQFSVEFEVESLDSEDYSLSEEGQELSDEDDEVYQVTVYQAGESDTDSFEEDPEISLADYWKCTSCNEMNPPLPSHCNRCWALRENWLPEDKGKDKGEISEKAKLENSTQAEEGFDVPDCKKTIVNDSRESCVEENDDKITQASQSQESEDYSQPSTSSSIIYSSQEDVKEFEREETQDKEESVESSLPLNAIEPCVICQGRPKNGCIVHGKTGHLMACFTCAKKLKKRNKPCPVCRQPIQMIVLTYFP
HIF-2a conf – HIF-2a inhibition, single concentration confirmation; AID 651580; inhibition, % at 18.8 µM; 786-0 RCC cells, HIF-2a luciferase reporter luminescence, overnight; shares compounds with HIF-2a inh; 1,800 tested, 56% active;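 active means mean inhibition across four replicates of at least 40 percent at the single tested concentration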
HIF-1a counter – inhibits HIF-1a reporter, a counter-screen for HIF-2a inhibitors; MiaPaCa-2 HIF-1a luciferase reporter, desferoxamine, overnight; AID 651589; shares compounds with HIF-2a inh; inhibition, % at 18.8 µM; 1,800 tested, 72% active;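 active means mean inhibition of the reporter signal across four replicates at the single tested dose of 50% or more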
Hits are given with their value; n = inactive; x = no result given. Sampled rows, rich in hits. Any-hit rate of the full collection: about 3.1%.

SMILES	Peg3 prom inh	HIF-2a inh	C8 TRAIL sens	KKLEB tox	PPC-1+TRAIL kill	CF NFkB inh	HIF-2a conf	HIF-1a counter	others
COc1ccc(/C=C/C(=O)c2ccc(C)c([N+](=O)[O-])c2)cc1O	n	n	n	n	n	n	x	x
CCOC(=O)[C@]12CCCC=C1N(Cc1cccc3ccccc13)C(=O)[C@H](CC(=O)NCCCOC)C2	x	n	n	x	x	x	x	x
S=c1[nH]nc(-c2ccccc2)n1/N=C/c1ccc(-c2ccccc2Cl)o1	n	n	n	n	n	n	x	x	Mdm2 MdmX conf=100
C[C@@H]1CN([C@H](C)CO)C(=O)CCCn2nncc2CO[C@H]1CN(C)Cc1ccccc1C(F)(F)F	n	n	n	n	x	n	x	x
O=C(N/N=C/c1ccc([N+](=O)[O-])s1)c1ccccc1	n	51.1	n	n	n	n	49.0	67.5
CC(C)(C)C(=O)NC(=S)NNC(=O)c1sc2ccccc2c1Cl	78.0	77.8	n	-65.8	n	70.7	n	100.3
O=C(Nc1ccc(F)cc1)c1nc(S(=O)(=O)Cc2ccccc2)ncc1Cl	100	86	92	-75	x	101	99	60	Mdm2 MdmX conf=102
O=C(Nc1cccc(-n2cnnn2)c1)c1ccncc1	n	n	n	n	x	n	x	x
O=[N+]([O-])c1ccc(/C=N/NC(=S)Nc2ccc(Cl)cc2Cl)s1	60.5	n	n	n	n	n	x	x	Mdm2 MdmX conf=84.5
CCC1CCCCN1CCCNC(=O)Cn1ncn2nc(-c3ccc(OC)cc3)cc2c1=O (configuration not stated)	n	n	n	n	x	n	x	x
Cc1ccc(NC(=S)NNc2ncc(C(F)(F)F)cc2Cl)cc1	n	68.6	n	n	n	n	81.5	n
CCc1nc2ccc(C(=O)NCc3ccc4c(c3)OCO4)cn2c1N(C)Cc1cccs1	n	n	n	n	x	n	x	x
CCOc1c(Br)cc(CNc2ccc3c(c2)OCCO3)cc1OC	n	43	n	n	n	n	n	77
O=C(NNC(=S)NC1CCCCC1)c1sc2ccccc2c1Cl	n	n	n	n	n	n	x	x
Cc1cccc(CSC(Nc2ccc(F)cc2)=C(C#N)C#N)c1	62	n	n	n	n	n	x	x	Mdm2 MdmX conf=94
O=C(NCCCN1CCOCC1)c1ccc(-n2nc(C(F)(F)F)cc2-c2cccs2)cc1	55	45	n	n	n	n	n	66
Cc1nc([N+](=O)[O-])c(Br)n1Cc1ccc(Cl)c(Cl)c1	103.7	70.4	n	n	n	86.3	n	102.0
Cc1ccc(NC(=O)CCC(=O)N/N=C/c2coc3ccccc3c2=O)cc1	n	53	n	n	n	n	n	n
N#CC1=C(N)Oc2n[nH]c(-c3cccs3)c2C1C1CCCCC1 (configuration not stated)	n	40	n	n	n	n	n	n
O=C(CN(Cc1ccc(Br)cc1)S(=O)(=O)c1ccccc1)NCc1cccnc1	n	n	n	n	x	n	x	x
COc1cccc(CNC(=O)CCCc2nnc3n(C)c(=O)c4sccc4n23)c1	n	n	n	n	x	n	x	x
O=C(Nc1ccc(Cl)cc1)/C(=C/c1cccc(O)c1)c1nc2ccccc2s1	101.1	90.6	88.0	-90.8	n	90.0	94.7	106.0	Mdm2 MdmX conf=102.5
CC(C)c1ccc(NC(=O)Nc2nc(C(N)C3CCCCC3)cs2)cc1 (configuration not stated)	95	50	88	n	x	n	n	106
CC(=O)n1cc(N(C(=O)CCl)c2ccccc2)c2ccccc21	n	84.0	95.1	-95.2	n	89.5	94.6	105.6	Mdm2 MdmX conf=103.2
CCCc1cc(=O)[nH]c(SCC(=O)N2N=C(c3ccc(Cl)cc3)CC2c2ccco2)n1 (configuration not stated)	n	40	n	n	n	n	n	82
SMILES	Peg3 prom inh	HIF-2a inh	C8 TRAIL sens	KKLEB tox	PPC-1+TRAIL kill	CF NFkB inh	HIF-2a conf	HIF-1a counter	others
CC12CCC(=O)C=C1CCC1C2C(O)CC2(C)C1CCC21OCC1=O (configuration not stated)	n	n	n	n	x	n	x	x
Fc1ccc(/C=C2\CCCC3=C2Nc2ncnn2C3c2ccc(F)cc2)cc1 (configuration not stated)	91.3	86.1	n	n	n	79.6	n	66.0
CCCCCc1ccc(OCCCC[n+]2ccccc2)c(CCCCC)c1	95	86	79	n	n	n	n	103
Clc1cccc(Cc2c(C3CCCCC3)nc3c4ccccc4ccn23)c1	x	n	n	x	x	x	x	x
CN(C(=O)c1cccc(NC(=O)Cc2ccc(NC(=O)C3CCN(C(=O)C4CCCCC4)CC3)cc2)c1)C1CC1	n	n	n	n	x	n	x	x
O=C(C1=NOC2(C1)C(=O)Nc1ccccc12)N1CCCCC1 (configuration not stated)	x	n	n	x	x	x	x	x
Cc1ccc(C(=O)COC(=O)c2nc(Cl)ccc2Cl)cc1	n	n	n	n	x	n	x	x
Cc1ccccc1NC(=O)/C=C/c1ccc([N+](=O)[O-])s1	107.2	85.9	n	-59.4	n	66.4	68.2	104.3
CC(C)C[C@H]1CNC(=S)N1CC1CCCN1C[C@H](CC(C)C)N1C[C@H](Cc2ccccc2)N(CC2CCCCCC2)C1=S (some centres not stated)	n	n	n	n	x	n	x	x
Oc1cccc2ccc(/C=C/c3ccccc3Br)nc12	n	n	n	n	x	n	x	x
O=C(Nc1ccc2nc3n(c(=O)c2c1)CCCCC3)c1c(F)ccc([N+](=O)[O-])c1F	108.0	88.3	68.2	-86.9	x	86.8	98.0	96.5	Mdm2 MdmX conf=103.2
COC(=O)CCC(C)C1CCC2C3CCC4CC(O)CCC4(C)C3CC(O)C12C (configuration not stated)	n	n	n	n	x	n	x	x
COc1ccc(Cl)cc1-c1nc(-c2ccc(NC(=O)c3ccncc3)cc2)no1	n	n	n	n	x	n	x	x
Cn1cc(Cl)c(C(=O)N/N=C/c2ccc(OS(=O)(=O)c3ccccc3)cc2)n1	n	n	n	n	n	n	x	x
S=C1SCN(Cc2cccnc2)CN1Cc1cccnc1	67	n	n	n	n	n	x	x	Mdm2 MdmX conf=98
O=C(Cn1ncc(Cl)c(Cl)c1=O)NC(=O)NC1CCCCC1	89	84	93	-64	x	90	92	106	Mdm2 MdmX conf=101
O=C(Nc1cccc(Cl)c1)c1cc(N=Nc2ccc([N+](=O)[O-])cc2Cl)ccc1O	79	n	n	n	n	76	x	x	Mdm2 MdmX conf=95
O=C(Nc1ccc(F)cc1F)c1ccc2c(c1)OCCO2	n	n	n	n	x	n	x	x
O=C(CCl)N(C1CCCC1)C1CCS(=O)(=O)C1 (configuration not stated)	n	n	n	n	x	n	x	x	Mdm2 MdmX conf=102
CC(=O)OCC(=O)C12OC(C)(C)OC1CC1C3CC=C4CC(O)CCC4(C)C3CCC12C (configuration not stated)	n	n	n	n	x	n	x	x
O=C(O)CCSCC(=O)c1ccc2c(c1)OCCO2	n	57	n	n	n	n	64	n
Cc1cc(N2C(=O)C(O)=C(C(=O)c3cc4ccccc4o3)C2c2cccc(Br)c2)no1 (configuration not stated)	n	n	n	n	x	n	x	x
